Laboratory results as given in PubChem BioAssay (NCATS).
A number with no mark means an inactive call. Inconclusive results are not listed. Entries that show only a call come without a potency. Activity calls are given as the source filed them. Unless noted, the call rests on the fitted dose curve; in most records, active means well fitted curve in the direction sought with a large enough effect; inconclusive means small, poorly fitted or top-dose-only effect, or another doubt; inactive means no such curve, though single readings can be large; an effect the other way counts as inactive or inconclusive.

Legend:
[1] = qHTS for Activators of Parkin Expression: LOPAC Validation Assay (NLuc Reporter) (AID 720572)
Outline: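 NLuc signal, read 10 min after reagent and following a prior FLuc read, is normalized to DMSO (0) and positive controls (100%). Cells: neuronal Parkin-promoter coincidence reporter line; compounds tested 7-point, 24 h, 37 C, 5% CO2.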

[2] = qHTS for Activators of Parkin Expression: LOPAC Validation Assay (FLuc Reporter) (AID 720573; further: potency means the concentration at half of the fitted maximal effect); details: Cell line, PRKN promoter firefly luciferase reporter
Outline: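 FLuc signal from Parkin-promoter coincidence reporter neuronal cells, normalized to DMSO and positive control (100%). Cells (1,500/well) pre-incubated 24 h, then exposed to LOPAC compounds in 7-point dose response for 24 h at 37 C, 5% CO2.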

[3] = biological target: T1, Hexokinase-4 (Homo sapiens) + Glucokinase regulatory protein (Homo sapiens) (UniProt P35557+Q14397); assay: qHTS assay for inhibitors of recombinant human GCK-GKRP interaction: Diaphorase-coupled assay (AID 743205)
Outline: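 A kinetic fluorescence read (Ex 525/Em 590 nm, every minute for 30 minutes) tracked resorufin from a G6PDH-diaphorase coupled GCK reaction. It contained 10 nM GST-GCK, 10 nM FLAG-GKRP, 5 mM glucose, 0.4 mM ATP in Hepes pH 7.6. Normalized to with/without-enzyme DMSO controls.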

[4] = biological target: T1, Hexokinase-4 (Homo sapiens) + Glucokinase regulatory protein (Homo sapiens); assay: qHTS assay for inhibitors of recombinant human GCK-GKRP interaction: ADP-Glo assay (AID 743206)
Outline: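 Pin-transferred compounds meet a 15 nM GST-GCK/15 nM FLAG-GKRP/2 uM S6P mix (dispense concentrations). ATP is then added to 0.4 mM final with 5 mM glucose, and the reaction runs 60 min at room temperature. ADP is quantified luminescently.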

[5] = biological target: T1, Hexokinase-4 (Homo sapiens) + Glucokinase regulatory protein (Homo sapiens); assay: qHTS assay for inhibitors of recombinant human GCK-GKRP interaction: HTRF assay (AID 743207)
Outline: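 After 60 min equilibration at room temperature with anti-FLAG XL665 and anti-GST antibodies, FRET ratio (665/615 nm, excitation 320 nm) was read. Proteins: GST-GCK and FLAG-GKRP, each 5 nM, plus 2 uM S6P, pH 7.1 buffer; GCK-free wells define minimum signal.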

[6] = qHTS assay for small molecule agonists of the antioxidant response element (ARE) signaling pathway measured by Nrf2-dependant transcriptional activity (AID 720636; active means well fitted curve in the direction sought with a large enough effect in the repeat runs; an effect the other way counts as inactive or inconclusive;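 further: HepG2 cells with an ARE-driven luciferase reporter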)
Outline: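 Reporter gene assay, HepG2 ARE-luc: 16 hr compound, 37 C, 5% CO2; read-out luciferase luminescence.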

[7] = qHTS assay for small molecule agonists of the antioxidant response element (ARE) signaling pathway measured by Nrf2-dependant transcriptional activity - cell viability counter screen (AID 720653; active means well fitted curve in the direction sought with a large enough effect in the repeat runs; an effect the other way counts as inactive or inconclusive); details: ARE-bla HepG2 viability, CellTiter-Glo ATP luminescence, 16 h; stronger effect = lower value
Outline: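 ARE-bla HepG2 cells treated with compounds for 16 h at 37C; this counter screen measures viability as intracellular ATP by CellTiter-Glo luminescence after 30 min at room temperature.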

[8] = qHTS assay for cell viability of HEK293 cells (AID 743288); details: ATP luminescence (CellTiter-Glo), 18 h, stronger effect = lower value; further: nearly all actives have a fitted effect of over 50% in size
From the text: National Center for Advancing Translational Sciences [NCATS]
NIH Chemical Genomics Center [NCGC]
U.S. Environmental Protection Agency [EPA]
National Institutes of Environmental Health Sciences [NIEHS]
National Toxicology Program [NTP]
U.S. Food and Drug Administration [FDA]
The CellTiter-Glo Luminescent Cell Viability Assay (Promega, Madison, WI) is a homogeneous method to determine the number of viable cells in culture based on quantitation of the ATP present, which signals the presence of metabolically active cells. This cell viability assay was used to screen environmental chemicals in the Hek293 cell line.
Tox21 Assay Protocol Summary:
Cell viability after compound treatment was measured using a luciferase-coupled ATP quantitation assay (CellTiter-Glo viability assay, Promega, Madison, WI) in parental HEK293 cells. Total intracellular ATP content corresponds to the number of metabolically competent cells after compound treatment. The cells were dispensed at 2,000 cells/5 uL/well in 1,536-well white/solid bottom assay plates using a Flying Reagent Dispenser (Aurora Discovery, San Diego, CA). […] After 30 min incubation at room temperature, the luminescence intensity of the plates was measured using a ViewLux plate reader (PerkinElmer, Shelton, CT).

[9] = qHTS assay for cell viability of the p53RE-bla HCT-116 cell line (AID 743292); further: nearly all actives have a fitted effect of over 55% in size
Outline: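 Readout: CellTiter-Glo luminescence after 30 min RT. Treatment: compounds in DMSO, 16 h, 37 C. Cells: CellSensor p53RE-bla HCT-116, 4,000/well, preincubated 5 h.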

T1 sequence (P35557 whole entry, looked up): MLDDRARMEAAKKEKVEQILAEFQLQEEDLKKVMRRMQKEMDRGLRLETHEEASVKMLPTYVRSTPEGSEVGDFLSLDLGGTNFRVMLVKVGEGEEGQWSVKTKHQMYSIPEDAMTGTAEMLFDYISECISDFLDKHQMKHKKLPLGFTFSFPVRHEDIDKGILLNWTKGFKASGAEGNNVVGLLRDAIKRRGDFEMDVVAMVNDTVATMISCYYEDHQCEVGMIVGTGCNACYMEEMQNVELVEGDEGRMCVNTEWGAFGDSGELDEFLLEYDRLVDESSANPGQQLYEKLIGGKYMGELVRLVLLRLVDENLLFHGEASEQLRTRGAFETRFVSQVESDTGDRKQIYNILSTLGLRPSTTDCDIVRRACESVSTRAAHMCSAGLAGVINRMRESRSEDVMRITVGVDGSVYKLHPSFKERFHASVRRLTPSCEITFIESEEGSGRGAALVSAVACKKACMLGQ
T1 sequence (Q14397 whole entry, looked up): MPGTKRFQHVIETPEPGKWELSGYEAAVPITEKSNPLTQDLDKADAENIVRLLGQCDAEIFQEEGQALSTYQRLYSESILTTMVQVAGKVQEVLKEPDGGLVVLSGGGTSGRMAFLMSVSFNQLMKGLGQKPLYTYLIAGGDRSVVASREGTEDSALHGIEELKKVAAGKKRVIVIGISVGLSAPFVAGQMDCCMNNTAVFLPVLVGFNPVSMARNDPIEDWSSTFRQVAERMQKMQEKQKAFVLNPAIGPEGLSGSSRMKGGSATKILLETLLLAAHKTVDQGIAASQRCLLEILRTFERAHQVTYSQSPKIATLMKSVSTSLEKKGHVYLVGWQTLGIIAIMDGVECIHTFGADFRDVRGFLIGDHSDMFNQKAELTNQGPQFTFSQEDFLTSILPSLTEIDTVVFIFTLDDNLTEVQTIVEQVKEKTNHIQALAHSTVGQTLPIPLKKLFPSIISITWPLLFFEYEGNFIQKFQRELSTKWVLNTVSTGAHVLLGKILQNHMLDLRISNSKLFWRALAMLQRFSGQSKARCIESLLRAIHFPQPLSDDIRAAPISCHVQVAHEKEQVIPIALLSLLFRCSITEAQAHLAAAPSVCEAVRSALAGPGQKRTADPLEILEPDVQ

| SMILES | outcome [1] | Potency [2] | outcome [3] | outcome [4] | outcome [5] | outcome [6] | max response [7] [%] | max response [8] [%] | outcome [9] |
| --- | --- | --- | --- | --- | --- | --- | --- | --- | --- |
| O=c1c2ccccc2nc2n1CCc1c-2[nH]c2ccccc12 | inactive | 820 nM (active) | inactive | inactive | inactive | – | – | – | – |
| O=C(O)CCCc1c[nH]c2ccccc12 | – | – | – | – | – | inactive | 0.64 | -3.33 | inactive |
